This note sets out measurements from PubChem BioAssay (NCI).

Test systems include BT-549 breast; MDA-MB-435 melanoma; SW-620 colon; MCF7 breast; HCT-116 colon; HCC-2998 colon; KM12 colon; T-47D breast.
Experiment in all cases: NCI-60 one-dose screen, 48 h (100 = growth as untreated, 0 = no growth, -100 = all killed)
What all share (settings): 10 µM unless noted

This is part of a sample that, as a whole, favours compounds with a hit. Of some 83,000 tested, about 20% had one in any assay.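 The endpoint reported here, percent growth, reads 100 for growth as untreated, 0 for no net growth and -100 for all cells dead.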 A number with no mark means an inactive call. The source made the active and inactive calls. Rule for the calls: active = growth percent below 10; inactive = the rest.

`O=C1C=CC(Nc2ccccc2[N+](=O)[O-])C1Nc1ccccc1[N+](=O)[O-]` (stereo unspecified): the growth in the assay on BT-549 breast is -58.7% (active); in the assay on MDA-MB-435 melanoma, 8.78% (active); in the assay with SW-620 colon, -71.6% (active); with MCF7 breast, -77.3% (active); in the assay with HCT-116 colon it was -89.5% (active); with HCC-2998 colon, 6.76% (active). Also, the growth with KM12 colon was 58.3%.

As for `Nc1ccc(Nc2nccc(-c3ccc4ccccc4c3)n2)cc1`, the growth with T-47D breast was 57.1%; with MDA-MB-435 melanoma, 8.53% (active); in the assay on SW-620 colon, 33.1%; in the assay with MCF7 breast, 19%; in the assay on HCT-116 colon, 26.2%; in the assay on HCC-2998 colon it was 71.9%. The growth in the assay on KM12 colon is 27.2%.

Turning to `CCN(CC)C12CCCCC1(C)C(C#N)(C#N)C(C#N)=C(N)O2` (stereo unspecified), the growth is 98.8% in the assay on T-47D breast; 96.8% in the assay on MDA-MB-435 melanoma; 109% in the assay with SW-620 colon; 105% in the assay on MCF7 breast; 100% with HCT-116 colon; 96.3% in the assay with HCC-2998 colon. Besides, the growth with KM12 colon is 106%.

`CN1/C(=C\C=C\C2=[N+](C)c3ccccc3C2(C)C)C(C)(C)c2ccccc21`: the growth in the assay on T-47D breast was -9.24% (active); in the assay with MDA-MB-435 melanoma it was -48.9% (active); in the assay with MCF7 breast, -2.53% (active); in the assay with HCT-116 colon it was 0.854% (active); with HCC-2998 colon it was -60.8% (active); with KM12 colon it was -64.9% (active).

With `COc1ccc(-c2cc(C(=O)N=Nc3c(O)[nH]c4ccccc34)no2)cc1`, the growth is 98% in the assay with T-47D breast; 102% with MDA-MB-435 melanoma; 96.9% in the assay on SW-620 colon; 95.1% in the assay with MCF7 breast; 100% in the assay on HCT-116 colon; 107% in the assay on HCC-2998 colon. Besides, the growth in the assay with KM12 colon was 101%.

For the molecule `Cc1ccc(S(=O)(=O)n2cc(-c3csc(-c4cn(C)c5ncccc45)n3)c3ccccc32)cc1`, the growth is 24.4% with T-47D breast; 3.65% (active) in the assay on MDA-MB-435 melanoma; 40% in the assay with SW-620 colon; 19.8% in the assay with MCF7 breast; 36% in the assay on HCT-116 colon; 88.4% in the assay with HCC-2998 colon. The growth in the assay on KM12 colon was 29.3%.

Consider `O=C1C[C@H](N2C(=O)c3ccccc3S2(=O)=O)C2CO[C@@H]1O2`, for which the growth is 54.1% in the assay on T-47D breast; 95.7% in the assay with MDA-MB-435 melanoma; 56.1% in the assay on SW-620 colon; 23.1% in the assay on MCF7 breast; 42.7% with HCT-116 colon; 99.3% in the assay with HCC-2998 colon. The growth in the assay with KM12 colon was 102%.

Take `CCOc1ccc(Nc2nc(-c3c(C)nc4ncccn34)cs2)cc1`: the growth was 20.6% in the assay on BT-549 breast; -41% (active) with MDA-MB-435 melanoma; 24.6% in the assay on SW-620 colon; 15% in the assay on MCF7 breast; 2.95% (active) in the assay with HCT-116 colon; 23.4% in the assay on HCC-2998 colon. The growth with KM12 colon is 6.58% (active).

`CCN(CC)CC(C)(C)C(=O)/C=C/c1ccccc1`: the growth in the assay on BT-549 breast is 46%; in the assay with MDA-MB-435 melanoma it was 40%; in the assay with SW-620 colon, 35.4%; in the assay on MCF7 breast it was 5.47% (active); with HCT-116 colon it was 12.8%; in the assay on HCC-2998 colon it was 79.3%. Also, the growth in the assay on KM12 colon was 53.9%.

Regarding `Cc1ccc2c(c1)n([O-])c1cc(Cl)ccc1[n+]2=O`, the growth in the assay on T-47D breast is 93.9%; in the assay on MDA-MB-435 melanoma, 96.8%; in the assay with SW-620 colon, 119%; in the assay on MCF7 breast, 108%; in the assay on HCT-116 colon, 84.2%; in the assay with HCC-2998 colon, 120%. Moreover, the growth in the assay with KM12 colon was 105%.

As for `CN1Cc2c(cc(CN3CCCCC3)n2C)C(c2ccc(Br)cc2)C1` (stereo unspecified), the growth in the assay on BT-549 breast was 83.1%; in the assay with MDA-MB-435 melanoma, 65.5%; in the assay with SW-620 colon, 90.8%; in the assay on MCF7 breast, 71.8%; with HCT-116 colon, 61.8%; in the assay with HCC-2998 colon it was 84.2%. In addition, the growth in the assay with KM12 colon is 94.5%.

Consider `O=C1c2c[n+](Cc3ccccc3)ccc2-c2nc3ccccc3c3ccnc1c23`, for which the growth is -48.4% (active) in the assay with T-47D breast; -81.8% (active) with MDA-MB-435 melanoma; -12.9% (active) in the assay on SW-620 colon; -42.3% (active) in the assay on MCF7 breast; -31.5% (active) with HCT-116 colon; -53% (active) with HCC-2998 colon. Moreover, in the assay on KM12 colon, the growth was 2.73% (active).

On to `O=C1/C(=C\c2cn(C(=O)c3ccc(Cl)cc3)c3ccccc23)c2ccccc2N1c1c(Cl)cccc1Cl`, for which the growth was 92.5% in the assay with T-47D breast; 116% in the assay with MDA-MB-435 melanoma; 105% in the assay on SW-620 colon; 95.7% in the assay on MCF7 breast; 94.1% with HCT-116 colon; 102% with HCC-2998 colon. In addition, the growth in the assay with KM12 colon was 111%.

For `COC1C/C(=N\O)C2OC(c3ccccc3)OCC2O1` (stereo unspecified), the growth is 103% with T-47D breast; 102% in the assay on MDA-MB-435 melanoma; 105% with SW-620 colon; 102% in the assay with MCF7 breast; 97.9% with HCT-116 colon; 110% with HCC-2998 colon. Moreover, the growth in the assay with KM12 colon was 121%.

Take `CS(=O)CCCCCN=C=S` (stereo unspecified): the growth is -26.3% (active) in the assay with T-47D breast; 20.4% with MDA-MB-435 melanoma; 5.5% (active) in the assay with SW-620 colon; 0.852% (active) with MCF7 breast; -2.02% (active) in the assay on HCT-116 colon; -11.3% (active) with HCC-2998 colon. Besides, in the assay with KM12 colon, the growth is -12.6% (active).

`O=C(CO[N+](=O)[O-])Nc1ccc(C(=O)/C=C/c2ccc(Cl)cc2)cc1`: the growth is 55.5% with T-47D breast; -2.76% (active) in the assay with MDA-MB-435 melanoma; -61.8% (active) in the assay on SW-620 colon; 1.64% (active) with MCF7 breast; -49.2% (active) in the assay with HCT-116 colon; -61.3% (active) in the assay on HCC-2998 colon. Besides, the growth in the assay on KM12 colon is -60.6% (active).

As for `CCCCNP1(NCCCC)=NP(NCCCC)(NCCCC)=NP(NCCCC)(NCCCC)=NP(NCCCC)(NCCCC)=N1`, the growth was -5.86% (active) in the assay on T-47D breast; 6.7% (active) in the assay with MDA-MB-435 melanoma; 6.12% (active) with SW-620 colon; -7.14% (active) in the assay on MCF7 breast; 0.711% (active) in the assay on HCT-116 colon; -24.9% (active) in the assay with HCC-2998 colon. The growth in the assay with KM12 colon was -24.7% (active).

As for `Nc1nc(SCc2ccccc2)c2ncn(C3CCCC3)c2n1`, the growth in the assay with T-47D breast is 98.7%; in the assay on MDA-MB-435 melanoma, 104%; with SW-620 colon, 102%; with MCF7 breast, 91.7%; with HCT-116 colon it was 107%; in the assay with HCC-2998 colon, 107%. Further, in the assay with KM12 colon, the growth was 113%.

`Cc1ccc(SCN2CCN(c3cccc(Cl)c3)CC2)cc1`: the growth was 86.7% in the assay on T-47D breast; 89.7% in the assay with MDA-MB-435 melanoma; 107% in the assay on SW-620 colon; 85.2% in the assay with MCF7 breast; 91.6% with HCT-116 colon; 100% with HCC-2998 colon. In addition, in the assay on KM12 colon, the growth is 104%.

On to `C=CCSc1nnc(-c2ccc(C(C)(C)C)cc2)n1-c1cccc(C(F)(F)F)c1`, for which the growth in the assay on BT-549 breast is 19.3%; with MDA-MB-435 melanoma, 52.5%; with SW-620 colon, 46.2%; in the assay with MCF7 breast, 12.1%; in the assay with HCT-116 colon it was 13.3%; with HCC-2998 colon it was 51.1%. The growth in the assay with KM12 colon is 27.1%.

For `CCOC(=O)C12CCCC1=CC(=O)CC2` (stereo unspecified), the growth was 110% in the assay with BT-549 breast; 112% with MDA-MB-435 melanoma; 109% in the assay on SW-620 colon; 101% with MCF7 breast; 105% in the assay on HCT-116 colon; 105% in the assay on HCC-2998 colon. Besides, the growth in the assay with KM12 colon was 106%.
